aSyn 5UTR inh: MLPCN primary screen, SNCA 5' untranslated region; inhibition, % (tested at 7.5 µM); alpha-synuclein 5'UTR reporter, inhibitor activity; actives 0.82% (n = 300,000); AID 1813, 2009; in the data active = inhibition above about 60%; inconclusive = no clear call, values can overlap the other calls;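 also: H4 neuroglioblastoma cells stably carrying SNCA 5'UTR luciferase fusion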
Mdm2-MdmX inh: inhibitors of human Mdm2-MdmX association, primary screen, cell-based, luminescence, split luciferase, SaOS-2, uHTS; AID 485346, 2010; Protein Mdm4 (Homo sapiens) + E3 ubiquitin-protein ligase Mdm2 (Homo sapiens), …; SaOS-2 split-luciferase Mdm2/MdmX complementation; actives 3% (n = 330,000); inhibition, % at 8 µM;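 active = inhibition of at least 50% at 8 µM in the primary screen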
Target sequence (O15151 whole entry, looked up): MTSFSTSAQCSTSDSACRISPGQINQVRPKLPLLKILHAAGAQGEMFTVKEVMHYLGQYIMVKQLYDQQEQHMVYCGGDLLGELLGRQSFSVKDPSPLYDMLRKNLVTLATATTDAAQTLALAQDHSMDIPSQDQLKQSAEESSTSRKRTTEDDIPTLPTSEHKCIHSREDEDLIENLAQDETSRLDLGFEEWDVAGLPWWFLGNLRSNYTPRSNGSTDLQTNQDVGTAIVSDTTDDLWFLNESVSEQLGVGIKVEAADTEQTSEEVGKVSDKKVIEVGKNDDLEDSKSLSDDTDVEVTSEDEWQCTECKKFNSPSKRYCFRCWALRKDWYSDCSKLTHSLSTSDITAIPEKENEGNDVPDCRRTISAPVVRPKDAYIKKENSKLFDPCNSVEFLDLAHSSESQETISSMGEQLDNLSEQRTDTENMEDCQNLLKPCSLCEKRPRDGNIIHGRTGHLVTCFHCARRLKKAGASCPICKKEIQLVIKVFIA
Target sequence (Q00987 whole entry, looked up): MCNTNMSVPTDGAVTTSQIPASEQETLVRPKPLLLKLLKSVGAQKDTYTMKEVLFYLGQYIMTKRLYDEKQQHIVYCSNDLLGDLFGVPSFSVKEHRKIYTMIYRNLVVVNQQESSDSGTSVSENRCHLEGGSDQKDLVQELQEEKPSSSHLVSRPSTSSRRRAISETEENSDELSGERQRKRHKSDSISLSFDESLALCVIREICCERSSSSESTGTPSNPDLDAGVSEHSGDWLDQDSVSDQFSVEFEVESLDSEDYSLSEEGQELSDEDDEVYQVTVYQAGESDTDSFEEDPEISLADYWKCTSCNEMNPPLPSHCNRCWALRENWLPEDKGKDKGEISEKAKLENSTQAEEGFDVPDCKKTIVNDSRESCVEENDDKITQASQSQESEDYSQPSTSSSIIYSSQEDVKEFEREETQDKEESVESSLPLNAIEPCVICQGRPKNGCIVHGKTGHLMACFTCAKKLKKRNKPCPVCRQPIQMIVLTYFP
Beta cell apopt: inhibitors of cytokine-induced beta cell apoptosis, primary screen, luminescence | INS-1E cytokine-induced death, ATP luminescence, 48 h; percent of positive-control rescue, neutral wells zero | protection from apoptosis, % (test concentration not listed) | actives 0.8% (n = 300,000) | AID 435005, 2010;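 active = Every replicate reaches about 75%, or at least half do and their mean reaches it too, limit read from the data; inconclusive = At least half of replicates reach the limit but their mean does not; inactive = Under half of replicates reach the limit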;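 also: higher means more ATP so stronger rescue from cytokine killing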
CSC inhib: cancer stem cell viability inhibitors, primary screen, luminescence; actives 1.1% (n = 300,000); inhibition, % at 7.5 µM; cancer stem cell-like cells viability; in the data active = inhibition above about 75%; inconclusive = no clear call, values can overlap the other calls; tested in HMLE shEcad cells
A1 inh: caspase 3/7 activation in MEF A1-2A-BIM cells, primary screen, A1 inhibitor project, cell-based, luminescence, HTS; Caspase-Glo 3/7 luminescence, 3 h; percent of clofoctol response, vehicle zero; caspase activation, % (test concentration not listed); actives 0.066% (n = 330,000);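 active = over half of replicate activation scores above 10%, or exactly half above 10 with the replicate mean above 10; inconclusive = replicate mean below 10 yet half the replicates above 10; inactive = over half of replicates below 10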
Mdm2-MdmX conf: Mdm2-MdmX complex disruptors, retested hits, confirmation, luminescence, single concentration; shares compounds with Mdm2-MdmX inh; inhibition, % at 8 µM; Mdm2-MdmX binding, luminescent assay; AID 489028, 2010; actives 55% (n = 10,000); in the data active = inhibition above about 40%
FLuc counter: full-length luciferase signal inhibition, confirmation, counter-screen for Mdm2/MdmX interaction inhibitor project, cell-based, single concentration, SaOS-2 | shares compounds with Mdm2-MdmX inh | SaOS-2 full-length luciferase counterscreen, luminescence | inhibition, % at 8 µM | actives 77% (n = 6,200);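 active = mean inhibition at 8 µM reaching about 37%, which flags the compound as non-specific, limit read from the data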;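 also: p53-null SaOS-2 cells with luciferase driven by a doxycycline-inducible promoter; compound on cells about two nights before reading with doxycycline added after day one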
Numbers stand for hits; - = inactive; ? = inconclusive; . = no result shown; + = active, no number. Most compounds without a hit are left out; they make up all but 4.1% or so of the library.

SMILES	aSyn 5UTR inh	Mdm2-MdmX inh	Beta cell apopt	CSC inhib	A1 inh	Mdm2-MdmX conf	FLuc counter
COCCN(CC(=O)Nc1cccc(C)c1C)C(=O)c1oc2c(Cl)cccc2c1C	.	-	-	-	-	.	.
CN1c2ccccc2C(C)(C)C12C=Cc1cc(O)ccc1O2 (centres undefined)	-	-	-	-	-	.	.
COc1cc(C(=O)/C=C/c2cccnc2)c([N+](=O)[O-])cc1OC	-	54.6	-	-	-	-	.
CC(=O)Nc1ccc(NC(=O)COC(=O)[C@@H]2CCCN2C(=O)c2cccs2)cc1	.	-	-	-	-	.	.
N#C/C(=N\Nc1ccc(Cl)cc1)C(=O)c1ccsc1	-	69	-	-	-	-	74
Clc1nc(-c2ccccn2)nc2scc(-c3ccccc3)c12	-	57	-	-	-	-	.
O=C(Nc1ccccc1O)c1ccc(NS(=O)(=O)c2cccc3cccnc23)cc1	-	77	-	?	-	-	.
CCOc1cc(/C=N/Nc2nc(C)cc(=O)[nH]2)ccc1O	-	-	-	-	-	.	.
COC(=O)Cn1c(=NC(=O)c2sc3ccccc3c2Cl)sc2cc(S(N)(=O)=O)ccc21	-	63.6	-	-	-	-	51.5
CN(C(=O)COc1ccc(Oc2ccccc2)cc1)C1CCS(=O)(=O)C1 (centres undefined)	-	-	-	-	-	.	.
Cc1ccc(Oc2c(C(N)=O)cc([N+](=O)[O-])cc2[N+](=O)[O-])cc1	-	95	-	+	-	95	52
O=C(Nc1ccccc1)Nc1cc(Cl)cc(Cl)c1	-	90.6	-	80.9	-	80.3	-
CCOC(=O)c1nnc(-c2ccc(C)cc2)nc1Sc1ccccc1Cl	-	54	-	-	-	-	.
CCN(Cc1nc2ccccc2c(=O)[nH]1)C(=O)c1cccc(S(=O)(=O)N2CCc3ccccc32)c1	.	-	-	-	-	.	.
CCn1cc(C(=O)NCCCN2CCCC(C)C2)c(=O)c2cc(S(=O)(=O)N3CCc4ccccc4C3)ccc21 (centres undefined)	-	83	-	-	-	-	.
Cc1cc(F)ccc1S(=O)(=O)N1CCCOC1CNC(=O)C(=O)NCc1ccncc1 (centres undefined)	-	-	-	-	-	.	.
COc1ccccc1-c1cc2nc(C)c(CCC(=O)NCc3ccc(F)cc3)c(C)n2n1	-	-	-	-	-	.	.
COc1cccc(NC(=O)C2CCN(C(=O)[C@@H]3Cc4ccccc4CN3)CC2)c1	-	-	-	-	-	.	.
O=C(c1cn(-c2ccccc2)nc1-c1cccs1)N1CCN(c2ccccc2)CC1	-	58.8	-	-	-	48.0	64.0
O=C(NNC(=O)c1cc2cc(OC(F)(F)F)ccc2[nH]1)c1cccc(C(F)(F)F)c1	-	-	-	-	-	.	.
O=C1C=C(c2cc(C(F)(F)F)cc(C(F)(F)F)c2)C[C@@H](c2ccc(Cl)cc2)C1	.	-	-	-	-	.	.
O=[N+]([O-])c1ccc(N=Nc2ncc[nH]2)cc1	-	100.3	-	80.8	-	59.2	53.5
CC[C@]12c3[nH]c4ccccc4c3CCN1C(=O)C(CC(=O)NC/C=C(\C)CCC=C(C)C)C[C@@H]2C(=O)N1CCN(C(=O)c2ccco2)CC1 (some centres undefined)	.	54	-	-	-	-	.
CC(C)c1ccc(NC(=O)COC(=O)c2nn(C)c(=O)c3ccccc23)cc1	.	-	-	-	-	.	.
COc1ccccc1-c1cc(C(F)(F)F)nc(S(=O)(=O)CCCC(=O)NCc2ccc(F)cc2)n1	-	98.5	-	76.6	-	90.0	50.8
SMILES	aSyn 5UTR inh	Mdm2-MdmX inh	Beta cell apopt	CSC inhib	A1 inh	Mdm2-MdmX conf	FLuc counter
COc1ccccc1NS(=O)(=O)c1cc(NC(=O)c2ccc(=O)[nH]c2)ccc1N1CCOCC1	-	-	.	-	-	.	.
CC1CCN(CC2C(=O)O[C@@H]3C[C@@]4(C)CCC[C@H](C)C4=C[C@H]23)CC(C)(C)C1 (some centres undefined)	-	64.6	-	-	-	42.6	43.7
CN1CCc2c(sc3c2C(=O)NC(c2ccco2)N3)C1 (centres undefined)	-	-	-	-	-	.	.
O=C(Nc1ccc(Cl)cc1F)C1CC(=O)N(Cc2ccco2)C1 (centres undefined)	.	-	.	.	.	.	.
O=C(CCl)N=c1sccn1Cc1ccccc1Cl	-	99	-	-	-	99	51
O=c1c(O[C@@H]2O[C@H](CO)[C@@H](O)[C@H](O)[C@H]2O)c(-c2ccc(O)cc2)oc2cc(O)cc(O)c12	.	-	-	-	-	.	.
CCn1c(=O)c(C(=O)CN2CCN(S(=O)(=O)c3ccc(C)cc3C)CC2)c(N)n(Cc2ccccc2)c1=O	-	53	-	-	-	43	75
COc1ccc(C(=O)NCC(=O)OCC(=O)Nc2ncc(Cl)cc2Cl)cc1[N+](=O)[O-]	.	-	-	-	-	.	.
O=C1/C(=C/c2ccccc2Cl)SC(=S)N1CCCC(=O)N(CCO)c1ccccc1	-	98	.	-	-	-	.
COc1ccc(-c2cc(CCCC(=O)NCCc3ccccc3)no2)cc1	-	-	-	-	-	.	.
CCCC(=O)NC(c1ccccc1OC)c1ccc2cccnc2c1O (centres undefined)	123.9	77.1	95.2	119.4	-	81.7	49.8
CN(C)CCN=Cc1c(O)n(-c2ccc(S(=O)(=O)N3CCOCC3)cc2)c(=O)c2ccccc12	.	-	.	.	.	.	.
CCc1ccc(O)c(CNCCNCc2cc(CC)ccc2O)c1	-	72	-	-	-	-	.
Cc1cc(OCC(=O)N(C)Cc2ccccc2)ccc1Br	-	-	-	-	-	.	.
CCCOC(=O)c1ccc(Oc2cn[nH]c2-c2ccc(O)cc2O)cc1	-	-	-	-	-	.	.
CCCSCCCNC(=O)c1ccc(NC(=O)C2=CSCCO2)cc1	-	-	-	-	-	.	.
CC(NC(=O)C1CCN(S(=O)(=O)c2cc([N+](=O)[O-])ccc2Cl)CC1)c1ccccc1 (centres undefined)	-	-	-	.	-	.	.
CC(C)(C)OC(=O)NCCCCCNC(=O)c1[nH]cnc1C(=O)Nc1ccc(Cl)cc1	.	64	-	-	-	-	59
CC(C)(C)OC(=O)NCCCC[C@H](NC(=O)c1[nH]cnc1C(=O)Nc1ccc(CNC(=O)OC(C)(C)C)cc1)C(=O)OC(C)(C)C	.	87	-	-	-	47	75
CCOc1ccc(C(C(=O)NCC2CCCO2)N(Cc2cccs2)C(=O)c2snc(C(N)=O)c2N)cc1 (centres undefined)	-	50	-	-	-	51	78
Oc1ccc(COCc2ccccc2)c2cccnc12	?	80	99	-	-	54	-
COc1ccc(-c2sc3cc4c(cc3c2C#Cc2cncn2C)OCO4)cc1	.	-	-	-	-	.	.
O=C(c1ccc2nsnc2c1)N1CCN(c2ccc([N+](=O)[O-])cc2)CC1	-	-	-	-	-	.	.
C/C(=N\Nc1ccc(S(=O)(=O)N2CCCCC2)cn1)c1cccc(Br)c1	.	-	-	-	-	.	.

Screening data (PubChem)
